70 compounds from ChEMBL document CHEMBL4513216, “Probing the Open Global Health Chemical Diversity Library for Multistage-Active Starting Points for Next-Generation Antimalarials” (ACS Infect Dis, 2020) can be followed below.

The whole screen tested about 69,000 compounds, of which about 8,600 (12%) showed an effect of 50% or more. This is one part of a sample in which strong results are shown more often than they occur.

For this assay, the system named is Plasmodium berghei. The experiment in a line: Screen against P. berghei liver stage (PbLuc), transformed with Luciferase, at 10uM. Type of assay: functional, HepG2. The conditions noted are these: tested at 10 uM.
Regarding `CCN1CCN(c2ncc(-c3cc(C)no3)c(-c3ccco3)n2)CC1`, the INHIBITION is recorded as 11.5%.

As to `CC(=O)C(C)CC(=O)N(Cc1cccc(C)c1)C(C)C` (stereo not given), the INHIBITION was found to be 68.4%. The same measure for `C[C@H]1C[C@H]2CN(C(=O)CCc3ccccc3)CC[C@H]2O1`: -19%. Consider `COc1ccc2c(ccn2CC(=O)Nc2n[nH]c(C(C)C)n2)c1`, for which the INHIBITION is reported as 35.7%. On to `CCOc1cc(C)nc(N2CCN(C(=O)c3csnn3)CC2)n1`, for which the INHIBITION worked out at 33.8%. `CCc1nn(C)c(Cl)c1CN1CCCC2(CC1)CN(C)C(=O)O2` (stereo not given): the INHIBITION is 53.4%. On to `CNC(=O)CCc1cc(C)nc(C2CCN(C(=O)CN(C)C)CC2)c1`, for which the INHIBITION was found to be 4.9%. As for `COCCC(=O)N1CC[C@H]2O[C@@H](C)C[C@H]2C1`, the INHIBITION came to 64.9%. For `Cc1ccc(N2CCc3ncnc(C4CC4)c3CC2)nn1`, the INHIBITION came out at 58.4%. In the case of `O=C(O)c1nnn(-c2ccccc2F)c1-c1ccncc1`, the INHIBITION was determined as 50.7%. For `COCCCNC(=O)c1c(C)noc1C(C)C`, the INHIBITION was -33.7%. In the case of `OCCN(Cc1ccccc1)Cc1nc(-c2ccc3c(c2)OCO3)no1`, the INHIBITION was determined as 35.1%. Turning to `Cc1cnnn1Cc1nnn2c1CN(Cc1cccs1)CCC2`, the INHIBITION is recorded as 45.8%.

Regarding `CN1CCC(N(C)C(=O)CCc2ccc(F)c(F)c2)C1=O` (stereo not given), the INHIBITION came out at 17.9%. For `CCCOCCOC(=O)c1ccc2c(c1)[nH]c(=O)n2C`, the INHIBITION is recorded as 26.6%. With `COc1ccc(CN2CCCCCC2c2cccs2)c(OC)c1` (stereo not given), the INHIBITION came out at 10.2%. In the case of `O=C(CC1CC2(CCNCC2)c2ccccc21)NCC1CC1` (stereo not given) it was 57.5%. The same measure for `CCn1cnnc1CNC(=O)NC(c1ccc(OC)cc1)C1CC1` (stereo not given): 32.5%; for `O=c1[nH][nH]cc1-c1ccnc(NCCN2CCCC2)n1`: 25.3%. In the case of `C[C@@H]1CN(S(=O)(=O)N2CCOCC2)C[C@@]1(O)C1CC1` it was 38.75%.

Turning to `O=C1COC2(COCCN(Cc3cccnc3)C2)CN1c1ccoc1` (stereo not given), the INHIBITION is on record as 12.2%. Turning to `O=C(CCN1C(=O)CCC1=O)Nc1ccc(OCC(F)(F)F)nc1`, the INHIBITION is 39.4%.

Take `CC(C)c1nc(C2CCCN2CC(=O)Nc2nncs2)no1` (stereo not given): the INHIBITION stood at 10.2%. In the case of `O=C(CN1CCC(c2nnc(C(F)(F)F)o2)CC1)Nc1cccnc1` it was -17.8%; in that of `Cc1noc(C)c1CS(=O)(=O)Cc1nc(C2CC2)no1`, 21.6%; in that of `CC(=O)N1CCN(Cc2ccc(OCc3nccn3C)cc2)CC1`, 1.78%.

On to `CN(C)C(=O)CN(C)C(=O)c1csc(Br)c1`, for which the INHIBITION amounted to -13.2%. Consider `CCN(Cc1ccc2c(c1)OCCO2)C(=O)Cn1cccnc1=O`, for which the INHIBITION turned out to be 37.9%.

Turning to `c1ccc(-c2nc3c(c(NCCCn4cncn4)n2)CCNCC3)nc1`, the INHIBITION amounted to 57.3%.

Turning to `O=C(Cn1cccc1)NCC1CCN(Cc2cc3ccccc3[nH]2)C1` (stereo not given), the INHIBITION is listed as 46.7%. The same measure for `CCNc1cc2c(nn1)CCN(C(=O)c1ccnc(N(C)C)c1)C2`: 4.59%; for `O=C(C1CN(c2ncc(F)cn2)CC12CCOCC2)N1CC=CC1` (stereo not given): 37.8%. The same measure for `CC(C)Oc1cccc(F)c1C(C(=O)O)N(C)Cc1ccon1` (stereo not given): 71.2%. In the case of `CCN1Cc2cc(F)ccc2N(C(C)=O)CCC1=O` it was 23%; in that of `COc1ccc(OC)c(-c2nc(CN(C)Cc3nonc3C)c(C)o2)c1`, -28%; in that of `O=C(c1cnc(Nc2ccccc2)nc1)N1CCC2(CCNCC2)CC1`, 30.4%. For `Cc1cc(NC(=O)CCn2nc(C)c3ccccc32)n(C)n1`, the INHIBITION is recorded as 26.7%.

As to `O=C(O)c1ccnc(-c2ccnc(N3CCC4(CCO4)CC3)n2)c1`, the INHIBITION was 40.2%. Regarding `CCn1cc(CN2CCC3(CC2)c2ccccc2CC3O)cn1` (stereo not given), the INHIBITION is on record as 2.7%.

Take `CCOCC1CC2(CCN(C(=O)c3ccc4ccccc4n3)CC2)CO1` (stereo not given): the INHIBITION is reported as -33.9%. In the case of `CCC[C@@H]1CN(Cc2cc(OC)c3c(c2)OCO3)C[C@H]1C(=O)O` it was 39.4%; in that of `CCC(C)NC(=O)c1cccc(CNCc2csc(C(C)C)n2)c1` (stereo not given), 64.5%. In the case of `Cc1ccc(Nc2nccc(C3CCN(C(=O)CO)C3)n2)nc1` (stereo not given), the INHIBITION turned out to be 40.6%. In the case of `Cc1nocc1C(=O)N1CCCC2(CCN(c3ccsc3)C2=O)C1` (stereo not given), the INHIBITION stood at -107%. The same measure for `Cc1noc(C)c1CNC(=O)N1CCC(CO)CC1`: 11.8%; for `O=C(c1ncn2c1CNS(=O)(=O)c1ccccc1-2)N1CCCCCC1`: 68.4%. In the case of `Cc1cc(CN2CCc3nc(C)n(C)c(=O)c3CC2)[nH]n1` it was 45.6%; in that of `COc1ccc(C2CCCN2Cc2nnnn2C2CC2)cc1OC` (stereo not given), 19.7%; in that of `CC(C)NC(=O)Nc1cccc2c1CCN(S(C)(=O)=O)C2`, 45.7%. For `Cn1cc(CN2CC[C@@H](NS(C)(=O)=O)[C@@H]2Cc2cccnc2)cn1`, the INHIBITION came out at 54.4%.

Consider `COCC1c2c(cnn2C)CCN1Cc1ccc(C)o1` (stereo not given), for which the INHIBITION is given as 34.4%.

Regarding `COc1cccc(CNc2c(C)nn(C(C)C)c2C)c1`, the INHIBITION worked out at 31.3%. The same measure for `CCNC(=O)c1cn2cc(-c3ccccc3Cl)n(CC3CC3)c(=O)c2n1`: 73.5%; for `CN(C)C(=O)CN1CCCN(CC2CCOc3ccccc3C2)CC1` (stereo not given): 75.2%; for `CCc1ccc(NC(=O)C(C)Nc2cccc3c2OCCO3)cc1` (stereo not given): 21.3%. In the case of `CC1CCN(S(=O)(=O)N2Cc3ccccc3C[C@H]2C(N)=O)CC1`, the INHIBITION is on record as 43.2%. For the compound `Cc1cnc(CNC(=O)[C@@]23CCO[C@@H]2CCNC3)cn1`, the INHIBITION came out at 49.4%.

As to `O=C1CC(c2ccc(C(F)(F)F)cc2)c2c(n3ccsc3nc2=O)N1` (stereo not given), the INHIBITION is on record as 17%. In the case of `Cc1nn(C)c(C)c1S(=O)(=O)NCC1(C(N)=O)CCOCC1` it was 74.5%; in that of `COc1ccnc(NC2CCN(CC(=O)Nc3ccccc3)CC2)n1`, 60.8%.

For `COCC(=O)NCc1cc(=O)n2c(n1)CN(CC1CCOC1)CCC2` (stereo not given), the INHIBITION was found to be 37.5%. The same measure for `Cn1cnc2c1CCN(CCS(=O)(=O)c1ccc(Cl)cc1)C2`: 52.3%; for `CN(CC(=O)Nc1ccccc1C(=O)NC1CC1)Cc1ccccc1Cl`: 8.08%; for `CS(=O)(=O)c1cncnc1C1CCCNC1` (stereo not given): 20.4%. Take `Cn1ccc(C(=O)NCc2cccc(N3CCCCC3=O)c2)cc1=O`: the INHIBITION is recorded as 45.9%. In the case of `Cc1c(Cl)cccc1NCc1nc2n(n1)CCCCC2` it was 26.7%; in that of `CCn1cc(N)c(-c2nnc3n2CCC3)n1`, 24.8%; in that of `Cc1cnn(CC2CCCN2C(=O)c2csc(C(C)C)n2)c1` (stereo not given), 35.3%. Turning to `CN(C)S(=O)(=O)N1C[C@H]2CC[C@@H](C1)N(Cc1ccc(F)c(F)c1)C2`, the INHIBITION is 0.825%. In the case of `CN(Cc1ccsc1)C(=O)Nc1ccc(=O)n(C)c1` it was 47.4%.
